Reference: ChEMBL document CHEMBL5308504, “Tm Shift (DSF) assay results for EUbOPEN Chemogenomics Library” (2023)

The compounds below were run against Bromodomain-containing protein 4 (Homo sapiens) (UniProt O60885). Conditions: Compound concentration 20.0 uM, Protein concentration 2.0 uM, Result type QC Liability.

SMILES	ΔTm
Cc1csc(S(=O)(=O)N(CC(C)C)c2cc3c(cc2OCc2ccc(C(=O)O)cc2)CCC3)n1	-0.64 °C
COC(=O)c1ccc2c(c1)NC(=O)/C2=C(\Nc1ccc(-c2nccn2C)cc1)c1ccccc1	-1.87 °C
C[C@H](NC(=O)c1cnc2n1[C@](C)(Cc1ccc(C#N)cc1)C(=O)N2c1cc(Cl)c(F)c(Cl)c1)C(=O)NC1(c2ccccn2)CC1	5.21 °C
c1ccc2c(c1)SCc1c-2[nH]c2ccccc12	-15.3 °C
CN[C@@H](C)C(=O)N[C@H](C(=O)N1CCC[C@H]1C(=O)N[C@H]1c2ccccc2C[C@H]1OCC#CC#CCO[C@@H]1Cc2ccccc2[C@@H]1NC(=O)[C@@H]1CCCN1C(=O)[C@@H](NC(=O)[C@H](C)NC)C1CCCCC1)C1CCCCC1	-4.51 °C
CCN1CCN(Cc2ccc(C(=O)Nc3ccc(C)c(Oc4ccc5c(c4)CC(=O)N5)c3)cc2C(F)(F)F)CC1	-2.44 °C
CN1C(=O)Cc2ccc(-c3ccc(C[C@@H](C#N)NC(=O)[C@H]4N[C@@H]5CC[C@H]4C5)c(F)c3)cc21	0.1 °C
COCCc1ccc(-c2c(C)nc3c(N4CCOCC4)ccnn23)cn1	-1.01 °C
CP(C)(=O)c1ccc(CNC(=O)C2CCN(S(=O)(=O)c3cc(Cl)cc(Cl)c3)CC2)cc1	-2.43 °C
COc1cc(N[C@@H]2CCCC[C@]2(O)C(F)(F)F)ccc1F	-2.92 °C
C[C@@H]1C[C@H](C)CN(c2ncc(Cl)c(Nc3ccc4c(c3)cc(OC(C)(C)C(=O)O)c(=O)n4C)n2)C1	-0.93 °C
CNc1ncc2cc(-c3ccc(-c4cccc(C)n4)cc3Cl)c(=O)n(C[C@H]3OC[C@H](N)CO3)c2n1	-1.96 °C
